# Rows were chosen to be rich in hits. Some 11% of all compounds tested hit in one or more screens of this group.
# HEK cytotox: Cytotoxic Profiling in HEK 293 Cell Line of Diverse Libraries Using Quantitative High-Throughput Screening; 94,000 compounds, 6.6% hits; Potency, µM (highest dose often 115 µM), inactives show top-dose activity change, negative = cytotoxicity, actives largely listed as inhibitors; HEK 293 viability, ATP luminescence (CellTiter-Glo), 48-72 h; note: nearly all actives have a fitted effect of over 60% in size
#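 Luminescence from cellular ATP, measured with CellTiter-Glo, indicates HEK 293 viability. Cells plated at 250 cells/well are treated with compound for 48 or 72 hr at 37 degree Celsius before reagent addition.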
# FLuc inh: Firefly luciferase inhibition profiling of diverse chemical library using quantitative high-throughput screening; Luciferin 4-monooxygenase (Photinus pyralis), P08659; purified P. pyralis luciferase, luminescence, biochemical; Potency, µM (highest dose often 115 µM), hits mostly inhibitors; 76,000 compounds, 2.5% hits; note: nearly all actives have a fitted effect of over 65% in size
# Target sequence (P08659 whole entry, looked up): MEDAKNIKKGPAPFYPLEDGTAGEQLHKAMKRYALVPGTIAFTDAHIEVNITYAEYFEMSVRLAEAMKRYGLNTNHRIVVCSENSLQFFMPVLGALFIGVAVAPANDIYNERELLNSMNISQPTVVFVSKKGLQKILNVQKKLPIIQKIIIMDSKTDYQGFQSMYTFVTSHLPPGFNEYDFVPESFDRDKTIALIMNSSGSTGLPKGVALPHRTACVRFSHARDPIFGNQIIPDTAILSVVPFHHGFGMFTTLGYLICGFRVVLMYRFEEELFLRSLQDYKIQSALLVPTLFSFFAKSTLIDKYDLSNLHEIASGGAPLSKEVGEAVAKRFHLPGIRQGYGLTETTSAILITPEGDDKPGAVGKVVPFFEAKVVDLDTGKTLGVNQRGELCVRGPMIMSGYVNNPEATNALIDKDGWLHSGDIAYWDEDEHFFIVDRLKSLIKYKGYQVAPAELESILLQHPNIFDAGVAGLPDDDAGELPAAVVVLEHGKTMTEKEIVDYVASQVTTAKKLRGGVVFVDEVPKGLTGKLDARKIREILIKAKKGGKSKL
#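 Inhibitors were tested against purified firefly luciferase in a biochemical, low-substrate format (both substrates at 10uM) and luminescence measured with a CCD imager.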
# 3T3 cytotox: Cytotoxic Profiling in NIH 3T3 Cell Line of Diverse Libraries Using Quantitative High-Throughput Screening | 94,000 compounds, 4.3% hits | NIH 3T3 viability, CellTiter-Glo ATP luminescence, 48-72 h | Potency, µM (doses to about 96.7 µM), inactives show at the top dose activity change, negative = cytotoxicity, usual class: inhibitors; note: nearly all actives have a fitted effect of over 55% in size
#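 Viability of NIH 3T3 cells after 48 or 72 hr compound treatment at 37 °C was assessed by CellTiter-Glo, with luminescence imaged following a 10 min room-temperature step.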
# NPR1 antag: Natriuretic polypeptide receptor (hNpr1) antagonism - Primary qHTS; 76,000 compounds, 1.6% hits; Atrial natriuretic peptide receptor 1 (Homo sapiens), P16066; AID 1347048, 2019; HEK293 hNpr1 GloSensor cGMP, ANP-stimulated luminescence; Potency, µM (highest dose often 46.3 µM), without a hit: top-dose activity change, negative = inhibition, hits mostly inhibitors; calls by dose curve; note: nearly all actives have a fitted effect of over 60% in size
#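 Compound pre-incubated 30 min at room temperature on GloSensor-loaded HEK293 cells stably carrying hNpr1 and the pGS-40F cGMP biosensor. Stimulation uses hNppA at 0.1 nM final; luminescence is taken at baseline and 20 min post-agonist.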
# * = called active by the depositor; i = inactive; ? = inconclusive; . = no result given; [ ] = another dose, or the depositor's remark. Unless noted, calls come from the whole dose curve; as a rule, active = well fitted curve in the direction sought with a large enough effect; inconclusive = small, poorly fitted or top-dose-only effect, or another doubt; inactive = no such curve, though single readings can be large; an effect the other way counts as inactive or inconclusive. % is set by controls: 0 for no effect and ±100 for the full control effect; potency is the fitted concentration of half-maximal effect.
SMILES,HEK cytotox,FLuc inh,3T3 cytotox,NPR1 antag
COc1ccc(C(=O)N[C@@H]2CN(Cc3cccc(OC)c3)CCC[C@H]2O)cc1,-26%[172 µM],i,-23%[174 µM],-2%[70.6 µM]
Cc1cc(CN(C)c2ccc(-c3nc(COc4ccccc4)no3)cn2)on1,?,?,?,16µM*
O=C(NCC1CCCCCC1)[C@@H]1CCCN1c1nccc(Nc2ccccc2Cl)n1,25µM*,.,32µM*,.
COC(=O)CNC(=O)NCCc1ncc(C)n1Cc1ccccc1,-14%,i,-9%,0%
NC1(C(=O)NCc2nc(-c3cccc(F)c3)c(-c3ccccn3)[nH]2)CCC1,-9%,i,-1%,-10%
COC(=O)C1=C(C)N=C2SC=C(CC(=O)N(C)Cc3ccco3)N2C1c1cccc(Cl)c1 (centres undefined),25µM*,i,?,?
O=C(NCCCc1ccccc1)c1n[nH]c2c1CN(C(=O)c1ccc(F)cc1)CC2,?,i,28µM*,3%
COc1ccccc1C(=O)NC1CCN(Cc2cccc(-c3ccc(SC)cc3)c2)CC1,32µM*,.,28µM*,.
CCCOCCCNC(=O)c1c(C)noc1-c1ccc(C(C)(C)C)cc1,35µM*,i,?,3%
COc1ccc(CN(C(=O)c2ccco2)c2ccc(CC(=O)NCc3ccccc3)cc2)cc1,?,i,35µM*,-17%
Cc1nc(-c2ccc(OC3CCN(C(=O)NCC(C)C)C3)cc2)no1 (centres undefined),?,i,?,?
CCOC(=O)C1=C(C)N=C2SC=C(CC(=O)N3CCCC3)N2C1c1cc(C)ccc1C (centres undefined),?,i,-5%,?
CC[C@H]1CN(C(=O)Nc2cccc(C(F)(F)F)c2)CC[C@H]1CC(=O)Nc1ccccc1,50µM*,i,?,-8%[70.6 µM]
CC(C)N1CC(C(=O)NCc2cccc(Cl)c2)NC1=O (centres undefined),-9%[172 µM],.,-23%[138 µM],.
Cc1ccc2[nH]c(=O)c(CCC(=O)N3CCN(CC(C)C)CC3)cc2c1,15%,i,i,1%
c1csc(CN2Cc3[nH]cnc3C[C@H]2c2nc(-c3ccncc3)no2)c1,?,i,?,-28%[70.6 µM]
COc1cccc(CNC(=O)c2cc(-c3ccsc3)nc3c2cnn3C)c1,56µM*,.,25µM*,.
CC(C)c1cccc(-c2cc(NCc3ccccn3)nc3[nH]ccc23)n1,45µM*,?,?,-4%
Cc1nn2c(c1-c1ccccc1OCc1ccccc1)N(C(=O)Cc1ccccc1)CCC2,79µM*,i,45µM*,?
Cc1ccc(CN2CCCCCCN(C)C(=O)[C@@H]3CCC[C@@H]32)s1,?,i,?,-10%
COc1cccc(-c2ccc(C(=O)NCCN[S+](=O)([O-])c3cccc(C(F)(F)F)c3)cc2)c1,32µM*,.,?,.
Cc1c(CNC(=O)c2ccc3nc(-c4ccc(F)cc4)cn3c2)cnn1C,?,45µM*,-22%,-15%
CN1CCCC2(C1)CN(Cc1cccnc1)c1ccc(C(=O)Nc3ccc(F)cc3)cc12 (centres undefined),?,i,?,3%[70.6 µM]
CC(O)CNc1ccc(-c2nc(CCCc3ccccc3)no2)cn1 (centres undefined),?,45µM*,?,1%
COc1ccc(NC(=O)N2CCC3(CC2)CC(N(C(C)=O)C2CC2)CCO3)cc1 (centres undefined),2%,i,-24%,-12%
SMILES,HEK cytotox,FLuc inh,3T3 cytotox,NPR1 antag
CC(C)Cn1c(=O)c(C(=O)N2CCN(C(=O)c3ccc(Cl)cc3)CC2)nc2cccnc21,-1%,.,-18%,.
Cc1oc(C(O)c2ccccc2)nc1C(=O)Nc1ccc2[nH]ccc2c1 (centres undefined),100µM*,50µM*,?,-5%[70.6 µM]
O=C(COc1ccccc1)N[C@H]1CO[C@H]2[C@@H]1OC[C@@H]2Nc1nccc(-c2cccs2)n1,?,i,35µM*,?
Cc1ccc(C)c(CN2C(=O)NC3(CCN(C(=O)c4ccccn4)CC3)C2=O)c1,-15%,i,-6%,0%
O=C(OCc1ccccc1)N1CCC2(CC1)C(=O)NN=C2C1CC1,112µM*,i,-11%[138 µM],-2%[70.6 µM]
Cc1ccc(-n2c(C3CCN(C(=O)Cc4cccc(F)c4)CC3)n[nH]c2=O)cc1,-1%,i,10µM*,15%
O=C(NC1CCCN(Cc2ccc(-c3cncnc3)cc2)C1)c1ccccn1 (centres undefined),?,.,-4%,.
OCC1(CN2CCCC2)CCN(Cc2ccc(Cl)c(F)c2)CC1,?,i,?,6%
COc1ccc(-c2ccc(C(=O)N3CCN(C(=O)c4ccc(C)cc4)CC3)cc2)nn1,-25%,.,-23%,.
C[C@@H]1C(=O)O[C@H]2[C@H]1CC[C@@]1(C)Cc3sc(NC(=O)CC(C)(C)C)nc3[C@@H](C)[C@H]21,32µM*,20µM*,?,-21%[70.6 µM]
CC1(c2ccccc2)N(Cc2cccnc2)C(=O)OC12CCN(C(=O)c1ccccc1)CC2 (centres undefined),1%[172 µM],i,?,-6%[70.6 µM]
C#CCNC(=O)c1nc(-c2ccccc2OC)c2cnccn12,-13%,.,?,.
O=C(Cc1ccc(F)cc1)NCCNC(=O)c1cccc(-c2ccsc2)c1,?,.,-22%,.
CN(C)CCNC(=O)c1nc2nc(-c3ccccc3)c(-c3cccc(Cl)c3)cc2n1C,28µM*,i,10µM*,-20%[70.6 µM]
CC(C)CNC(=O)N1CCc2nc(-c3ccccc3)[nH]c2C1,-22%,.,-29%,.
O=C(c1ccc2nnc(-c3ccc(C(F)(F)F)cc3)n2c1)N1CCCC1,-22%,.,-17%,.
O=C(NC1CC1)c1ccccc1OC1CN(Cc2ccc(C(F)(F)F)cc2)C1,89µM*,i,?,3%
CN1CCC2(C1)CN(Cc1ccccc1)c1ccc(C(=O)Nc3ccc(F)cc3)cc12 (centres undefined),40µM*,i,25µM*,-1%[70.6 µM]
Cc1ccc(CNC(=O)Cn2c(-c3ccccc3)nc(C)c(CCO)c2=O)cc1,79µM*,i,?,-8%
O=C1c2cnc(-c3ccccc3OCc3ccccc3)nc2OCCN1CC1CC1,?,?,-17%[138 µM],-1%[70.6 µM]
COc1ccc(CN(C)Cc2ccc(F)cc2)cc1,-5%[172 µM],i,-10%[138 µM],3%[70.6 µM]
Cc1nc(-c2cccc(Cl)c2)n(CC(=O)Nc2ccc3c(c2)OCO3)c(=O)c1CCO,40µM*,i,?,-22%
CCOc1ccc2c(n1)CCN(C(=O)NCC(C)C)C2,-17%,?,-20%,6%
COc1ccc(NC(=O)C[C@@H]2C[C@@H](C(C)C)[C@H](CC#N)C=C2C)cn1,89µM*,i,79µM*,-1%[70.6 µM]
CSc1ccc(-c2cccc(CN3CCC(NC(=O)C4CCCC4)CC3)c2)cc1,0%,.,-2%,.
CNC(=O)c1cc(C2CC2)nc2c1c(C1CCN(C(=O)c3ccccc3C)CC1)nn2C,0%,.,-20%,.

# Screening data as filed in PubChem BioAssay.
